This note sets out measurements from PubChem BioAssay AID1117267 (The Scripps Research Institute Molecular Screening Center, 2014).

The campaign covered roughly 92,000 compounds. About 1,200 (1.3%) were called active. The sample as a whole holds a higher share of actives than the screen did. Unmarked numbers belong to inactive results.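 The calls were made as follows: active = activation above the mean of all tested compounds plus 3 SD (cut at about 9.5% in these data); inactive = the rest.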

The nature of this experiment: compounds raising TTR promoter-driven luciferase – cell-based, luminescence, SH-SY5Y, TTR promoter Gaussia luciferase, primary screen (AID 1117267).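 Also: cells exposed to compounds for one day before reading; 0% = median of all test compound wells on the plate.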 The settings on record: at 16.7 µM, hits give high values, 100% = recombinant luciferase protein wells.
With `Cc1ccc(NC(=S)NCc2ccccc2Cl)c(C)c1`, the activation was 0.72%. As for `O=C(O)Cn1c(Cc2ccccc2)nc2ccccc21`, the activation was 20.6% (active).

As to `Cc1ccccc1/[N+]([O-])=C/c1ccncc1`, the activation is 11% (active). Turning to `CCN([C@H](CO)C(C)C)S(=O)(=O)c1ccccc1Br`, the activation was 3.03%. For the compound `O=C(CCC(=O)c1cccs1)Nc1nc2ccccc2s1`, the activation was 0.06%. The result for `CC(=O)Nc1ccc(N2C(=O)CC(Sc3nccc(C)n3)C2=O)cc1` (configuration not stated) reads -1.45%; that for `O=C(Nc1cccc(O)c1)c1ccc(C(=O)c2ccccc2)o1`, 15.8% (active). The result for `Cn1c(=O)c2cc(S(=O)(=O)NCCC(=O)Nc3ccc(F)cc3F)ccc2n(C)c1=O` reads 0.89%; that for `O=C(CN1CCOCC1)Nc1c(Cl)cc(Cl)cc1Cl`, -1.15%. The result for `O=C1CC(Sc2ncn[nH]2)C(=O)N1c1ccccc1` (configuration not stated) reads -1.83%; that for `O=C(CCC(=O)c1cccs1)NCc1ccccc1`, 9.7% (active). `C=CCOc1ccc(/C=C2\SC(=S)N(CCC(=O)O)C2=O)cc1`: the activation is 0.39%. With `COc1ccc(S(=O)(=O)NCC(=O)NCc2cc(=O)n(C)c(=O)n2C)cc1F` the figure was 53.5% (active); with `O=C(NNS(=O)(=O)c1ccccc1)c1cnn(-c2ccc(Cl)cc2)c1C(F)(F)F`, -0.1%; with `O=C(Nc1cc(Cl)cc(Cl)c1)OCCN1CCCC12CCC(c1ccccc1)CC2` (configuration not stated), 1.93%.

With `CCOc1ccc(-c2cc(C(=O)N/N=C/c3ccc(O)cc3)c3ccccc3n2)cc1`, the activation is -0.07%. Consider `CCOC(=O)c1c(C)oc2ccc(OCC(=O)N(CC)CC)cc12`, for which the activation was 0.72%.

On to `O=C(CSc1nc2cccc(F)c2c(=O)n1-c1ccccc1)Nc1ccc2c(c1)CCC2`, for which the activation was -1.17%. With `O=S(=O)(NCCCN1CCOCC1)c1ccc(F)c(Cl)c1` the figure was 14.3% (active).

On to `COc1ccc(CCOC(=O)CNC(=O)c2ccc(Cl)cc2Cl)cc1`, for which the activation was -0.5%.

Take `CSCCC(c1nnnn1Cc1ccccc1)N1CCN(C/C=C/c2ccccc2)CC1` (configuration not stated): the activation was -2.08%. Turning to `O=C(Nc1ccccc1C(=O)N1CCCCCC1)c1ccccc1Cl`, the activation is 21.4% (active). With `FC(F)(F)c1cc(-c2ccco2)nc(N2CCOCC2)n1` the figure was 2.59%; with `CCc1nn(CCCC(=O)Nc2ccc(C)c(C)c2)c(=O)c2cc3occc3n12`, -0.44%. Regarding `CCOc1ccc(C(=O)NCC(=O)N2CCN(c3ccc(C(F)(F)F)cn3)CC2)cc1`, the activation is 0.73%. Take `COc1ccc(S(=O)(=O)Nc2ccc(S(=O)(=O)N3CCCCC3)cc2)cc1OC`: the activation is -1.7%. In the case of `Cc1nc(Nc2ccc3c(c2)OCCO3)c2nnn(Cc3ccccc3Cl)c2n1`, the activation is 11.8% (active).

Regarding `Cc1cc(C)n2ncc(C(=O)Nc3ccc4c(c3)OCCO4)c2n1`, the activation was 2.76%.

In the case of `CCOC(=O)c1c(-c2ccccc2)oc2ccc(OCC(=O)NN)cc12`, the activation is 3.27%.

As to `Cc1cccc(C)c1NC(=O)CN1C(=O)C(C)Oc2ccccc21` (configuration not stated), the activation was 15.3% (active). Turning to `CCC(C)C(=O)Nc1cc([N+](=O)[O-])ccc1Cl` (configuration not stated), the activation is 0.38%. The result for `CN(C)CCNC(=O)Cc1ccc([N+](=O)[O-])cc1` reads 0.61%; that for `O=C(O/N=C(/c1ccccc1)c1ccncc1)c1ccccc1[N+](=O)[O-]`, -1%; that for `Cc1ccc(CN2CCCOCCS2(=O)=O)cc1`, 11.7% (active). With `CCN(C(=O)COC(=O)c1ccccc1O)c1cccc2ccccc12` the figure was -1.17%. Consider `O=C(NCc1cccc(C(F)(F)F)c1)c1cccc(S(=O)(=O)N2CCN(Cc3ccccc3)CC2)c1`, for which the activation was -1.01%. The result for `O=S(=O)(Nc1ccccn1)c1cccc(S(=O)(=O)c2ccc(Cl)cc2)c1` reads 1.15%; that for `C=C1C(C(C)C)N(C)C2=NC(c3ccccc3)CC(=O)N12` (configuration not stated), 11.5% (active); that for `CCc1ccccc1NC(=O)Cc1cn(C)c2ccccc12`, 4%. As for `CCOc1ccccc1NC(=O)COc1ccc(S(=O)(=O)N2CCCC2)cc1`, the activation is 15.6% (active). With `Cc1ccc(-n2c(SCC(=O)Nc3ccc4c(c3)OCO4)nnc2-c2ccccn2)cc1` the figure was -2.71%; with `COC(=O)c1sc(N)c(C(=O)OC)c1COC(=O)CNS(=O)(=O)c1ccc(C)cc1`, -1.81%. With `Cc1ccc(NC(=O)CN(C)C(=O)COC(=O)c2nccnc2N)cc1`, the activation is -0.56%. Regarding `COc1ccc2c(c1)O/C(=C\c1ccccc1O)C2=O`, the activation was -0.14%. The result for `CCOC(=O)COc1ccc([N+](=O)[O-])cc1` reads 0.43%. Turning to `Cc1ccccc1Nc1c([N+](=O)[O-])ccc2nonc12`, the activation was -2.33%. The result for `COc1ccc(-c2nn(-c3ccccc3)cc2/C=C\C(=O)N2CCOCC2)cc1[N+](=O)[O-]` reads -1.35%.

`Cn1nc(-c2ccccc2)c2cc([N+](=O)[O-])ccc21`: the activation is 2.37%. Take `COC(=O)[C@]12C[C@H](CC(=O)NCc3cccc4ccccc34)C(=O)N(CCc3ccc(OC)c(OC)c3)C1=C[C@H](C1CCCC1)O[C@@H]2C`: the activation was -1.86%. As to `CC(Oc1cccc(Cl)c1)C(=O)NC1CC(C)(C)NC(C)(C)C1` (configuration not stated), the activation is -0.86%. Regarding `O=c1[nH]cccc1-c1nc2ccccc2n1Cc1ccc(Cl)cc1`, the activation was 1.33%. `CCCNC(=O)c1onc(CSc2ccc(F)cc2)c1C(=O)NC(C)C`: the activation was -2.47%. Consider `COc1ccc2c(CC(=O)OCC(=O)NC(N)=O)coc2c1`, for which the activation was 1.14%. With `Cc1nc(-c2ccc(Cl)cc2)sc1C(=O)NN` the figure was 35.4% (active); with `O=c1c2c3c(sc2n(CCN2CCCC2)c(=O)n1Cc1ccccc1)CCCCC3`, 1.57%.

On to `CC1=C(C(=O)N2CCOCC2)CC(CC(=O)NCc2cccc3ccccc23)C(=O)N1CCC1=CCCCC1` (configuration not stated), for which the activation is 3.82%. The result for `O=C(N/N=C/c1cccnc1)c1cc2ccccc2cc1O` reads -0.26%; that for `O=S(=O)(NCCc1ccccc1)c1ccccc1`, 0.09%. The result for `O=C(COC(=O)c1ccc2ncsc2c1)Nc1ccc(Cl)cc1` reads 1.52%; that for `CCOc1ccc(NC(=O)COc2ccc(S(=O)(=O)N3CCCC3)cc2)cc1`, 11.4% (active); that for `O=c1ccn([C@@H]2O[C@H](CNS(=O)(=O)c3cc4ccccc4s3)[C@@H](O)[C@H]2O)c(=O)[nH]1`, -0.41%. The result for `O=C(CCc1nnc(CCCCc2ccccc2)o1)NC(c1cccnc1)C(F)(F)F` (configuration not stated) reads -0.47%.
